# From PubChem BioAssay
# In the library only some 15% were active in any assay of this set; here they are far more common.
# ELG1 DNA repair – qHTS screen for small molecules that inhibit ELG1-dependent DNA repair in human embryonic kidney (HEK293T) cells expressing luciferase-tagged ELG1; hit rate 2.3% among 330,000; HEK293T ELG1-luciferase reporter, luminescence, 16 h; DNA damage induced by 5-fluorouridine; Potency, µM (top dose mostly 46.1 µM), for the others: at the highest dose activity change, negative = inhibition, actives largely listed as inhibitors; note: nearly all actives have a fitted effect of over 55% in size
#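 Luminescence from the luciferase reporter, measured 30 min after ONE-Glo reagent at room temperature, was the read-out. Beforehand, 2,000 cells per well were exposed for 16 hr at 37 °C to 5-fluorouridine together with compound or vehicle.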
# Gal4-VP16 FLuc – VP16 counterscreen qHTS for inhibitors of ROR gamma transcriptional activity; Drosophila S2 Gal4-VP16 UAS-luciferase, luminescence, 20 h; Potency, µM (highest dose often 53.6 µM), without a hit: at the highest dose activity, negative = inhibition, usual class: inhibitors; hit rate 3.5% among 310,000;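 note: Gal4-VP16 expression switched on by copper sulfate through the metallothionein promoter; nearly all actives have a fitted effect of over 50% in size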
# DT40 TDP1 no CPT – qHTS for Inhibitors of human tyrosyl-DNA phosphodiesterase 1 (TDP1): qHTS in cells in absence of CPT | hit rate 15% among 420,000 | DT40 Tdp1-/- hTDP1 cells, no CPT, ATP luminescence, 48 h | Potency, µM (highest dose often 46.2 µM), for the others: at the top dose activity change, negative = growth inhibition, hits mostly inhibitors | AID 686978, 2013; note: nearly all actives have a fitted effect of over 55% in size
#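 Readout: luminescence from CellTiter-Glo after 30 min in the dark at RT. Cells: DT40 Tdp1-/- with stable hTDP1, 400/well. Exposure: compounds alone, ≥48 hr, 37 °C.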
# ALOX12 inh – Primary qHTS assay for inhibitors of human arachidonate 12S-lipoxygenase (ALOX12): Round 2; Polyunsaturated fatty acid lipoxygenase ALOX12 (Homo sapiens), P18054; purified 12hLO, xylenol orange hydroperoxide absorbance; Potency, µM (doses to about 108 µM), inactives show at the top dose activity change, negative = inhibition, most hits filed as inhibitors; hit rate 1.1% among 580,000; AID 1671190, 2021
#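 Purified human 12hLO (150 nM final) in 25 mM Hepes, 0.01% Triton X-100, pH 7.0 was preincubated 15 min at room temperature with compound. Then 40 uM arachidonic acid was added, 30 min. Hydroperoxide was read by Fe-XO absorbance ratio 573/405 nm.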
# DT40 TDP1 CPT – qHTS for Inhibitors of human tyrosyl-DNA phosphodiesterase 1 (TDP1): qHTS in cells in presence of CPT; chicken DT40 Tdp1-/-;hTDP1 cells + 20 nM CPT, ATP luminescence, 48 h; Potency, µM (doses to about 46.2 µM), without a hit: at the top dose activity change, negative = growth inhibition, actives largely listed as inhibitors; hit rate 12% among 420,000; note: nearly all actives have a fitted effect of over 55% in size
#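 Cell growth measured by CellTiter-Glo luminescence after a minimum 48 h, 37 C compound exposure with 20 nM CPT in Tdp1-knockout DT40 cells stably expressing hTDP1, seeded 400/well; qHTS titration format.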
# RORgamma inh – qHTS for inhibitors of ROR gamma transcriptional activity; Nuclear receptor ROR-gamma (Mus musculus), P51450; Drosophila S2 Gal4-RORgamma UAS-luciferase reporter, 20 h; Potency, µM (doses to about 53.6 µM), without a hit: at the top dose activity change, negative = inhibition, hits mostly inhibitors; hit rate 5.4% among 310,000; note: nearly all actives have a fitted effect of over 60% in size
# Target sequence (P51450 whole entry, looked up, the tested form may be a part): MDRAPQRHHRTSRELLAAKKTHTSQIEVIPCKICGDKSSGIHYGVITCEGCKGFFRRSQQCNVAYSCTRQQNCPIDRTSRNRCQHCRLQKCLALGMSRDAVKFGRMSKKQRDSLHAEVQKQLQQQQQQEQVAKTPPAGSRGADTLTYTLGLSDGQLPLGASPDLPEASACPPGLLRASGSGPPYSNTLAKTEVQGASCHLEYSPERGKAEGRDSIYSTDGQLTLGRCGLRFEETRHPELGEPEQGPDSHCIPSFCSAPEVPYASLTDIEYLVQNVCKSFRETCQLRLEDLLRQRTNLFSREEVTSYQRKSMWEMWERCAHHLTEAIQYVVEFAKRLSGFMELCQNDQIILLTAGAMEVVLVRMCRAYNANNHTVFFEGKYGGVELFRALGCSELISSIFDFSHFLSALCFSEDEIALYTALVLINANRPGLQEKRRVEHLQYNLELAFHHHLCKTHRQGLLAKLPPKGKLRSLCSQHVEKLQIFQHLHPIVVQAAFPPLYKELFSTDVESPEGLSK
#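 Luminescence from a UAS-regulated Photinus luciferase reporter in stably transfected Drosophila Schneider cells is measured; decreased signal marks ROR gamma inhibition. Fusion expression is induced by 700 uM copper sulfate for 20 hr.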
# * = called active by the depositor; ? = inconclusive; . = no result given; [ ] = dose if it differs, or a comment. Calls come from the whole dose curve; as a rule, active = well fitted curve in the direction sought with a large enough effect; inconclusive = small, poorly fitted or top-dose-only effect, or another doubt; inactive = no such curve, though single readings can be large; an effect the other way counts as inactive or inconclusive. % is set by controls: 0 for no effect and ±100 for the full control effect; potency is the fitted concentration of half-maximal effect.
SMILES,ELG1 DNA repair,Gal4-VP16 FLuc,DT40 TDP1 no CPT,ALOX12 inh,DT40 TDP1 CPT,RORgamma inh
CCC(CC)C(=O)N(C)c1c(C)nc2c(OCCOc3ccccc3)cccn12,.,.,13µM*,8.2%,23.1µM*,.
CCc1nc2c(OCCn3cccc3)cccn2c1N(C=O)Cc1ccccc1,.,.,?,-7.7%,?,.
CC(C)(O)C#Cc1ccc(N2C(c3ccsc3)=Cc3ccc(F)cc3C2c2c[nH]c3ccc(C#N)cc23)cc1 (stereo not drawn),.,.,?,?,5.17µM*,.
O=C(NCC1CCCO1)C(=Cc1cccc([N+](=O)[O-])c1)C(=O)NCC1CCCO1 (stereo not drawn),?,-1.1%,23.1µM*,-1.9%,?,?
Cc1cccc(NC(=O)Cc2nc(-c3cc(C)n(-c4cc(C)on4)c3C)cs2)c1,.,.,.,-26.1%,.,.
Cc1ccc(-c2onc(C)c2C)cc1S(=O)(=O)NC1CCCCC1,.,.,25.9µM*,-31.2%,?,.
O=C1NCc2ccccc2CC12CCN(Cc1ccccn1)CC2,.,.,.,5.2%[6.33 µM],.,.
COc1cccc(-c2nnn(CC(=O)N3CCC(c4nc5ccccc5s4)CC3)n2)c1,.,.,.,2.9%,.,.
CC1CCCCN1C(=O)CSc1nnc(-c2cccc(Cl)c2)o1 (stereo not drawn),.,.,?,-4.6%,16.4µM*,.
Cc1ccc2cc(CN(Cc3ccco3)C(=O)NC3CCCCC3)c(=O)[nH]c2c1C,7.31µM*,8.0%,29.1µM*,-28.5%,16.4µM*,?
CCc1nc(-c2c3n(c(=O)n(CC(=O)Nc4cccc(C#N)c4)c2=O)CCCCC3)no1,.,.,.,2.9%,.,.
CC(Sc1nc(C2CC2)n(-c2ccccc2)n1)C(=O)c1c(N)n(C)c(=O)n(C)c1=O (stereo not drawn),-10.3%,14.2%,-9.4%,0.1%,2.7%,16.3%
O=C1CCN(Cc2ccc(F)cc2F)CCCC(c2nc(-c3cnccn3)no2)CCN1 (stereo not drawn),.,.,.,53.3%,.,.
CCc1nc2ccc(C(=O)N3CCN(C(=O)c4ccco4)CC3)cn2c1N(CC)Cc1cccc(Br)c1,.,.,23.1µM*,4.4%,14.6µM*,.
COC(=O)c1ccc(C(=O)OC)c(NC(=O)COC(=O)CC2CC3CCC2C3)c1 (stereo not drawn),-14.0%,-7.1%,23.1µM*,-18.0%,?,-23.3%
CCCCNS(=O)(=O)c1ccc(C)c(-c2nnc3c4ccccc4c(C)nn23)c1,.,.,16.4µM*,-2.7%,?,.
CCc1ccc(/C=C(/C#N)C(=O)c2c(C)[nH]c3ccccc23)cc1,.,.,.,14.1µM*,.,.
O=C(NNC(=O)C1CCN(S(=O)(=O)c2ccccc2)CC1)c1ccccc1O,-12.9%,-11.1%,25.9µM*,-13.4%,7.31µM*,-1.0%
O=C(NCc1cccc(F)c1)c1cccc2c1C(=O)c1ccc(N3CCC(Cc4ccccc4)CC3)cc1S2(=O)=O,0.6%,.,?,.,-9.9%,.
CCOc1ccc(-c2[nH]ncc2Oc2cccc(OC)c2)c(O)c1,-14.3%,?,?,?,?,11.2µM*
COc1cccc(-c2ccc3ncnc(N4CCOCC4)c3c2)c1,.,-3.4%,25.9µM*,-0.4%,14.6µM*,19.5%
COC(=O)c1sc(=S)sc1C(=O)OC,10.8%,?,?,44.7µM*,29.1µM*,14.1µM*
Cc1ccccc1-c1ccc2ncnc(N3CCOCC3)c2c1,.,9.6%,?,?,?,?
CN1CCN(C(=O)[C@@H]2CCC[C@@H](NC(=O)c3ccc(Cl)cc3)CN(C)C(=O)C2)CC1,.,.,.,10.6%[176 µM],.,.
CSc1ccc(CNc2ncc(-c3cccc([N+](=O)[O-])c3)n2C)cc1,-17.3%,-9.6%,23.1µM*,0.708µM*,16.4µM*,-20.5%
SMILES,ELG1 DNA repair,Gal4-VP16 FLuc,DT40 TDP1 no CPT,ALOX12 inh,DT40 TDP1 CPT,RORgamma inh
N#C/C(=C\c1ccc(-c2ccccc2F)o1)c1nc2ccccc2[nH]1,.,.,.,24.3%,.,.
CC(C)(C)c1ccc(C(=O)Nc2ccc(F)cc2)s1,?,-20.4%,14.6µM*,40.3%,0.2%,-32.8%
COc1ccc(CCCn2ccnc2-c2cn(C3CCNCC3)nn2)cc1,.,.,.,74.7%,.,.
CCC(=O)Nc1nonc1-c1nc2ccccc2n1CCC(C)C,23.1µM*,-16.3%,9.2µM*,1.9%,?,-35.8%
Cc1cc(/C=N/n2cnnc2)c(C)n1-c1ccc(OCc2ccc(Cl)cc2)cc1,?,?,3.26µM*,-11.2%,4.61µM*,2.82µM*
S=C(NCCc1ccc(Cl)cc1Cl)NC1CCCCC1,.,.,.,17.8µM*,.,.
COc1ccc2nc(Nc3sc4c(c3C(N)=O)CCCC4)sc2c1,?,3.55µM*,?,22.4µM*,16.4µM*,1.41µM*
CC(=O)NCCC1CCCCN1C(=O)c1cc(COc2cc(C)ccc2C)on1 (stereo not drawn),?,15.4%,-24.3%,-9.6%,-14.2%,1.3%
COc1ccc2[nH]cc(CCNc3ncncc3-c3ccc(N(C)C)cc3)c2c1,.,-0.6%,?,-15.7%,?,8.9%
CCN(CC)CCCNC(=O)c1cn(CC)c2cc(N3CCN(C(=O)c4ccco4)CC3)c(F)cc2c1=O,1.4%,0.7%,0.4%,-3.8%,-17.9%,-8.6%
Cc1ccc(CNC(=O)c2ccc3c(c2)CNCCO3)cc1,.,.,.,-14.8%,.,.
CCc1nc2ccc(C(=O)N(C)Cc3ccco3)cn2c1N(C)CCCc1ccccc1,.,.,16.4µM*,-25.3%,16.4µM*,.
Cc1csc(NC(=O)c2cc([N+](=O)[O-])cc([N+](=O)[O-])c2)n1,-1.5%,2µM*,23.1µM*,-24.9%,?,?
O=c1[nH]nc(SCc2ncc(-c3ccccc3)o2)n1C1CC1,.,.,.,-24.9%,.,.
O=C(c1cccs1)N(C(=O)c1cccs1)c1ccc(Br)cn1,?,-4.5%,?,?,?,16.7%
